This is an account of results in PubChem BioAssay (NCI).

Compounds without any hit were thinned out: in the full panel of roughly 83,000, 20% have a hit.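 A percent growth of 40 corresponds to 60% growth inhibition; 0 means no net growth; -100 means all cells died. Active threshold: below 10.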 Active and inactive are the calls of the source.

The test system of this experiment is COLO 205 colon. The experiment can be described thus: NCI-60 one-dose screen, 48 h (100 = growth as untreated, 0 = no growth, -100 = all killed). The settings on record: 10 µM. The protocol:
Cells are grown in 96 well plates and exposed to the test compound for 48 hours. Compounds are tested at a single concentration, which is 10^-5 M for most compounds. The reported endpoint is percent growth (GI% or GIPRCNT), where numbers from 0 - 100% represent growth inhibition, and numbers from -100% - 0 represent cell death. For example, a value of 40 represents 60% growth inhibition. A value of 0 means no net growth occurred over the course of the experiment. A value of -40 indicates 40% of cells at the beginning of the experiment died by the end of the experiment. A value of -100 means all cells are dead at the end of the experiment.
NCI-60 Human Tumor Cell Lines Screen was performed using the standard one-dose NCI protocol, which is described in more detail at https://dtp.cancer.gov/discovery_development/nci-60/default.htm.
Compounds with GIPRCNT values below 10 were considered active. Activity score was based on GIPRCNT using the following formula: […]
Score is 0 for GIPRCNT values of 100 or above, 50 for GIPRCNT values of 0, and 100 for GIPRCNT values of -100.
Take `COc1ccc(C(=O)c2sc3nc(-c4cccs4)ccc3c2N)cc1OC`: the growth is 40.9% (inactive).

In the case of `COc1cccc2c1C(=O)c1c(O)c3c(c(O)c1C2=O)C[C@@](O)(C(=O)COC(=O)c1cccnc1)C[C@@H]3OC1CC(N)C(O)C(C)O1` (stereo not given in full), the growth is -68.8% (active).

`CC(=O)N(O)c1ccc(/C=C/c2ccccc2)cc1`: the growth is 46.5% (inactive).

As to `COc1ccc(/C(=C/c2cc(OC)c(OC)cc2[N+](=O)[O-])C(=O)O)cc1`, the growth was 127% (inactive).

Take `Cc1ccc(C)c(S(=O)(=O)NC2c3ccccc3Oc3ccccc32)c1`: the growth is 99.2% (inactive).

On to `O=C/C=C/c1ccc([N+](=O)[O-])cc1Cl`, for which the growth was 108% (inactive).

`CC(C)/C=N/NC(N)=S`: the growth was 103% (inactive).

With `CCN(CC)c1ccc(/C=C/C2=[N+](C)c3ccccc3C2(C)C)c(C)c1`, the growth is -58.4% (active).

As for `COc1ccc(Cn2cc3c(c2-c2cc(OC)c(OC)c(OC)c2)CCc2cnoc2-3)cc1[N+](=O)[O-]`, the growth was 1.15% (active).

For the compound `CCOC(=O)/C(C#N)=C(/C)C1CC1`, the growth was 108% (inactive).

As for `COc1cc(/C=C2\C(=O)Nc3cc(C)c(O)cc32)cc(OC)c1OC`, the growth is 69.1% (inactive).

`N#Cc1cnc2ccc(NCc3cnc[nH]3)cc2c1Nc1ccc(F)c(Cl)c1`: the growth is 96.9% (inactive).

On to `O=c1ccc2nc(-c3ccccc3)nn(-c3ccccc3)c-2c1`, for which the growth was -78.8% (active).

Take `Nc1ccc2c(c1)Cc1cc(N)c(Cl)cc1-2`: the growth is 105% (inactive).

On to `C[C@]12CC[C@H]3[C@@H](CC=C4C[C@@H](O)CC[C@@]43C)[C@@H]1CC[C@@H]2C(=O)C/C=N/O`, for which the growth was 101% (inactive).

For the compound `O=C(O)CCCN1C(=O)NC2(C1=O)c1ccccc1-c1ccccc12`, the growth is 108% (inactive).

In the case of `COc1cc(-c2n/c(=C\c3c(O)[nH]c4ccccc34)cc3c2=Nc2ccccc2-3)cc(OC)c1OC`, the growth was -49.2% (active).

For `CCCCCCCCCCN=C(c1ccc(N(C)C)cc1)c1ccc(N(C)C)cc1`, the growth is 6.54% (active).

As for `CNC(=O)c1cc(Oc2ccc(NC(=O)Nc3ccc(Cl)c(OC(C)C)c3)c(F)c2)ccn1`, the growth is 33.5% (inactive).

In the case of `CCC(O)c1ccc(Br)cc1NC(=O)c1cccc(Cl)c1` (stereo not given), the growth is 93.9% (inactive).

With `CC(=O)Oc1ccc(C2=Cc3ccc(OC(C)=O)cc3OC2C)cc1` (stereo not given), the growth was 102% (inactive).

For the compound `CCc1ccc(-c2nnc(COc3ccc(-c4nc5ccccc5[nH]4)cc3OC)o2)cc1`, the growth was 64.4% (inactive).

Consider `NS(=O)(=O)c1ccc(N2N=C(c3ccc(-c4ccccc4)cc3)CC2c2ccc(Cl)cc2)cc1` (stereo not given), for which the growth is 103% (inactive).

On to `CCCCCCCCCCCCc1ccc(C(=O)/C=C/C(=O)O)cc1`, for which the growth is 21.6% (inactive).

On to `COc1ccc(C2C=C(c3ccc(OC)c(OC)c3)N=C3SC=CN32)c(Br)c1` (stereo not given), for which the growth was 94.8% (inactive).

For `COc1cc(NS(C)(=O)=O)ccc1Nc1c2ccc(Cl)cc2nc2c(OC)cccc12`, the growth is 34.3% (inactive).

With `CCOC(=O)C1=C(Nc2ccc(OC)cc2)C(N)=NC1=N`, the growth is -10.1% (active).

`COC(=O)[C@]12CC[C@@H](C)[C@H](C)[C@@H]1C1=CC[C@@H]3[C@@]4(C)CC(=O)[C@H](O)[C@@]5(C)COC(=C45)C[C@@]3(C)[C@]1(C)CC2`: the growth was -80.6% (active).

For the compound `CC(C)=C1CCC(C)C/C1=N\N=C(N)N` (stereo not given), the growth is 108% (inactive).

Turning to `COc1ccc(-c2cc(=O)n(-c3nc4ccccc4[nH]3)[nH]2)cc1OC`, the growth is 113% (inactive).

As to `COc1ccc2c(=O)cc(C(Cl)(Cl)Cl)oc2c1`, the growth was -88.4% (active).

On to `COc1ccc(C2=NNC(c3sc(Cl)nc3Cl)C2)cc1` (stereo not given), for which the growth is 63.1% (inactive).

Regarding `CC(C)C[C@H](NC(=O)Cn1ccc2ccccc2c1=O)B(O)O`, the growth was 62.2% (inactive).

Consider `COc1cc(CSc2nc3ccc(C)cc3c(=O)n2-c2ccccc2)cc(OC)c1OC`, for which the growth is -24.2% (active).

As for `C=C[C@]1(C)C=C2C(=O)[C@@]3(O)OC(=O)[C@@]4(CCCC(C)(C)[C@H]34)[C@@]2(O)CC1`, the growth was -98.2% (active).

Turning to `COc1cc(/C=C/C(=O)c2cc(-c3ccc(F)cc3)ccc2O)cc(OC)c1OC`, the growth is 88.2% (inactive).

With `CCN1CCN(c2nc(NNC(=O)c3cccc(OC)c3)nc(N3CCN(C(c4ccccc4)c4ccccc4)CC3)n2)CC1`, the growth is -31.6% (active).

`COc1cc(-c2nc3cc(Cl)c(Cl)cc3[nH]2)ccc1OCC(=O)NN`: the growth is 108% (inactive).

`Cc1ccc(C2C=C(c3ccc(Cl)cc3)N=C3SC=CN32)c(Br)c1` (stereo not given): the growth is 91.1% (inactive).

As for `COc1ccc(C(=O)/C=C/c2cc(-c3ccc4c(c3)OCO4)n[nH]2)cc1OC`, the growth was 56.1% (inactive).
